Screening results (PubChem)
Rows were chosen to be rich in hits. Some 7.6% of all compounds tested hit in one or more screens of this group.
KB-V1 cytotox: KB-V1 MDR subline cytotoxicity. KB-V1 MDR cells viability, CellTiter-Glo, 72 h. actives 3.4% (n = 400,000). Potency, µM (doses to about 46.1 µM), actives largely listed as cytotoxic. AID 1347076; also: potency is read from the fitted curve at half-maximal effect; % is scaled to controls: 0 for no effect and ±100 for the full control effect; nearly all actives have a fitted effect of over 60% in size
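Cells of the MDR subline KB-V1 are plated, dosed with compound at multiple concentrations, and incubated 72 h at 37 degrees C; CellTiter-Glo is then added and luminescence read after 10 min.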
hERG WT inh: blocks the wildtype human KCNH2 potassium channel | actives 0.37% (n = 340,000) | activity change, % at 1.84 µM | Q12809 | U2OS, BacMam KCNH2, thallium flux FluxOr; active compounds read low;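 active = maximum activity change below -70%; inconclusive = maximum activity change between -70% and -50%; inactive = maximum activity change above -50%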; also: % is scaled to controls: 0 for no effect and ±100 for the full control effect
Target sequence (Q12809 whole entry, looked up): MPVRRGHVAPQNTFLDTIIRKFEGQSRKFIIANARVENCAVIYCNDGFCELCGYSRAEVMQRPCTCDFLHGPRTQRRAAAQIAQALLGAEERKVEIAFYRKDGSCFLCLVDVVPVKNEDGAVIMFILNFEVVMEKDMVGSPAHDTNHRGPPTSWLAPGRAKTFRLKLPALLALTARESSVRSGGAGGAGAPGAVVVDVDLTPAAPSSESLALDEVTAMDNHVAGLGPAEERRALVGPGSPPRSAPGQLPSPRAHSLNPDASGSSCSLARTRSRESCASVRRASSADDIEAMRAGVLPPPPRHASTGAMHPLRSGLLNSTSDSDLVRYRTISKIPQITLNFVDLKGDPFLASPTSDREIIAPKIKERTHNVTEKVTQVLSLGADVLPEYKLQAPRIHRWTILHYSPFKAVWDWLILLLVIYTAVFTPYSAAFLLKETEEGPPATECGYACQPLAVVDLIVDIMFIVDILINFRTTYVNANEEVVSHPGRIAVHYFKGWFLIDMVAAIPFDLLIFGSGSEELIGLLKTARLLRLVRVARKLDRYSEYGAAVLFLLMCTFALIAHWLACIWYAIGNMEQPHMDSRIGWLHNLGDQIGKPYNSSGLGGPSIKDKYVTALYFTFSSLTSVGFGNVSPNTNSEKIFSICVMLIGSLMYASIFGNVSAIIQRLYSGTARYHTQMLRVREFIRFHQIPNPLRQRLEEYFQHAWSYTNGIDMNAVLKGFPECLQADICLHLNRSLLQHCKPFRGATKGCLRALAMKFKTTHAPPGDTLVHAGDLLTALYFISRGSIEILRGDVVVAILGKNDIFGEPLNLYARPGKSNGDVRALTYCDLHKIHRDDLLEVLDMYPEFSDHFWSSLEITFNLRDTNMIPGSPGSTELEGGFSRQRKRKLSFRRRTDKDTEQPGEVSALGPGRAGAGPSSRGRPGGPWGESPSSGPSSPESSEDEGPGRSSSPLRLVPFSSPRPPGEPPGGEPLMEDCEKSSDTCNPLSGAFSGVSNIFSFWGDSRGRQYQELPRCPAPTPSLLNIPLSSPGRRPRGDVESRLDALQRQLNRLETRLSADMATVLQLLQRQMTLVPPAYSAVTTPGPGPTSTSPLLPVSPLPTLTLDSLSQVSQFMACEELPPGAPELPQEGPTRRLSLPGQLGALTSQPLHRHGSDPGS
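U2OS cells were transduced with wild-type KCNH2 virus (2.03 x 10^8 / mL) for 4 h at room temperature, then cultured overnight at 37 C. Thallium flux was read with FluxOr dye. Rate constants were normalized to DMSO controls.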
MCF10A rereplic: inducers of DNA re-replication in MCF 10A breast cells; MCF 10A DNA re-replication, Hoechst nuclear intensity, 48 h; AID 624296; Potency, µM (titrated, usually from 46.1 µM), without a hit: at the highest dose activity, positive = re-replication, actives largely listed as activators; actives 2.9% (n = 350,000); also: potency is read from the fitted curve at half-maximal effect; % of control where 0% means no effect; nearly all actives have a fitted effect of over 50% in size
SW480 rereplic: DNA re-replication induction in SW480 cells; SW480 DNA re-replication, Hoechst DNA content imaging, 48 h; Potency, µM (highest dose often 46.1 µM), inactives show at the top dose re-replication activation, most hits filed as activators; actives 1.8% (n = 340,000); also: potency is read from the fitted curve at half-maximal effect; % of control where 0% means no effect; nearly all actives have a fitted effect of over 55% in size
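Hoechst fluorescence of nuclei (405 nm excitation, 500-530 nm emission) measured by plate-scanning imager after 48 hr compound exposure at 37 C; re-replication scored as increased number of nuclei with elevated intensity.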
KCNH2 3.1 inh: blocks the human KCNH2 3.1 channel isoform; actives 0.95% (n = 340,000); activity change, % (tested at about 1.8 µM); U2OS KCNH2 3.1, thallium flux FluxOr; active compounds read low;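 active = maximum activity change below -70%; inconclusive = maximum activity change from -70% to -50%; inactive = maximum activity change above -50%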;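 also: thallium influx rate constant from kinetic fluorescence after stimulation buffer; % is scaled to controls: 0 for no effect and ±100 for the full control effect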
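Thallium flux read-out: FluxOr dye with Red40 quencher in HBSS/HEPES, 45 min at RT. Rate constants from kinetic reads were normalized to positive and negative DMSO controls. Cells: U2OS virally expressing the 3.1 isoform.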
KB-3-1 cytotox: kills parental KB-3-1 adenocarcinoma cells; actives 1.4% (n = 400,000); KB-3-1 viability, CellTiter-Glo ATP luminescence, 72 h; Potency, µM (highest dose often 46.1 µM), usual class: cytotoxic; also: potency is read from the fitted curve at half-maximal effect; % is scaled to controls: 0 for no effect and ±100 for the full control effect; nearly all actives have a fitted effect of over 60% in size
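KB-3-1 parental drug-naive adenocarcinoma cells in DMEM/10% FBS, incubated 72 h at 37 C with pin-transferred compounds across a concentration series. Viability by CellTiter-Glo luminescence; concentration-response curves fitted after normalization.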
The depositor's hits bear a star. Unless noted, calls follow the shape of the dose curve; as a rule, active = well fitted curve in the direction sought with a large enough effect; inconclusive = small, poorly fitted or top-dose-only effect, or another doubt; inactive = no such curve, though single readings can be large; an effect the other way counts as inactive or inconclusive.

For COc1cc(SC)ccc1C(=O)Nc1ccc(Cl)cn1 the results were KB-V1 cytotox 13µM*, hERG WT inh 5, MCF10A rereplic -35%, SW480 rereplic -114%, KCNH2 3.1 inh 5 and KB-3-1 cytotox inconclusive.
`CN(CCc1ccccc1)C(C(=O)Nc1ccc2c(c1)OCCO2)c1ccnc2ccccc12` (configuration not stated) gave KB-V1 cytotox 23µM* and KB-3-1 cytotox inconclusive.
`Cc1cc2nnc(SCc3ccc(F)cc3)n2c2ccccc12` gave KB-V1 cytotox inconclusive and KB-3-1 cytotox inactive.
`COc1cccc(COC(=O)C2CC(=O)N(Cc3ccco3)C2)c1OC` (configuration not stated) gave KB-V1 cytotox inactive, hERG WT inh -10, MCF10A rereplic inconclusive, SW480 rereplic -2%, KCNH2 3.1 inh 0 and KB-3-1 cytotox inactive.
For COc1ccccc1-c1nc(C#N)c(N2CCc3ccccc3C2)o1 the results were KB-V1 cytotox inconclusive, hERG WT inh 7, MCF10A rereplic 16µM*, SW480 rereplic 17%, KCNH2 3.1 inh 6 and KB-3-1 cytotox inconclusive.
C[C@@H]1CN([C@H](C)CO)C(=O)c2cc(NC(=O)Cc3ccccc3)ccc2O[C@H]1CN(C)Cc1ccc(Oc2ccccc2)cc1 was read as KB-V1 cytotox inconclusive, hERG WT inh -2, MCF10A rereplic 16µM*, SW480 rereplic inconclusive, KCNH2 3.1 inh -6 and KB-3-1 cytotox inconclusive.
For Cc1cccc(NC(=S)Nc2cccc(C)n2)n1 the results were KB-V1 cytotox inactive, hERG WT inh 13, MCF10A rereplic 2%, SW480 rereplic 1%, KCNH2 3.1 inh -147* and KB-3-1 cytotox inactive.
For Cc1cccc(NC(=S)NC(=O)c2cccs2)n1 the results were KB-V1 cytotox inconclusive, hERG WT inh -22, MCF10A rereplic 1%, SW480 rereplic 2.9µM*, KCNH2 3.1 inh -11 and KB-3-1 cytotox inactive.
`CCN1CCN(c2ccc(S(=O)(=O)N3CCCCC3)cc2NC(=O)c2ccc([N+](=O)[O-])o2)CC1` gave KB-V1 cytotox inconclusive, hERG WT inh -15, MCF10A rereplic inconclusive, SW480 rereplic 7.3µM*, KCNH2 3.1 inh inconclusive and KB-3-1 cytotox inconclusive.
COc1cccc(-c2nnc(NC(=O)c3cccc(F)c3)o2)c1 was read as KB-V1 cytotox inconclusive, hERG WT inh -4, MCF10A rereplic 23µM*, SW480 rereplic 21%, KCNH2 3.1 inh 2 and KB-3-1 cytotox inactive.
Screening CCOC(=O)/C(C#N)=C/c1cc(C)n(-c2ccccc2)c1C returned KB-V1 cytotox 9.2µM*, hERG WT inh -10, MCF10A rereplic inconclusive, SW480 rereplic 0%, KCNH2 3.1 inh -2 and KB-3-1 cytotox inactive.
COc1cc(C)ccc1OCc1cc(C(=O)N2CCN(C)C[C@@H]2c2ccccc2)no1 was read as KB-V1 cytotox inactive, hERG WT inh 5, MCF10A rereplic -4%, SW480 rereplic 2%, KCNH2 3.1 inh -3 and KB-3-1 cytotox inactive.
CN(C)CCNc1ncnc2c1sc1nc(-c3ccccc3)c3c(c12)CCCC3 was read as KB-V1 cytotox inconclusive, hERG WT inh 2, MCF10A rereplic inconclusive, SW480 rereplic 4%, KCNH2 3.1 inh 0 and KB-3-1 cytotox inactive.
`CC(=O)c1sc(-c2ccc(F)cc2)cc1NS(=O)(=O)c1ccccc1` gave KB-V1 cytotox inactive, hERG WT inh 4, MCF10A rereplic 4%, SW480 rereplic -7%, KCNH2 3.1 inh -11 and KB-3-1 cytotox inactive.
Cc1cc(C)nc(Nc2nc(=O)c3ccccc3s2)n1 was read as KB-V1 cytotox inconclusive, hERG WT inh -6, MCF10A rereplic -2%, SW480 rereplic -5%, KCNH2 3.1 inh 12 and KB-3-1 cytotox inactive.
COC(=O)c1ccc(OC)c(CN2CCCN(Cc3ccc(C)cc3)S2(=O)=O)c1 was read as KB-V1 cytotox inactive and KB-3-1 cytotox inactive.
For C[C@H]1CN([C@@H](C)CO)C(=O)Cc2cc(NC(=O)Nc3ccccc3)ccc2O[C@H]1CN(C)Cc1ccccc1 the results were KB-V1 cytotox inactive, hERG WT inh -2, MCF10A rereplic inconclusive, SW480 rereplic -5%, KCNH2 3.1 inh -2 and KB-3-1 cytotox inconclusive.
Screening O=C1Nc2ccc(S(=O)(=O)N3CCCCCC3)c3cccc1c23 returned KB-V1 cytotox inactive, hERG WT inh -2, MCF10A rereplic 21µM*, SW480 rereplic 0%, KCNH2 3.1 inh -14 and KB-3-1 cytotox inactive.
Cc1ccc(NC(=O)Cn2cc3c(n2)CCC(C)C3)cc1C (configuration not stated) was read as KB-V1 cytotox inactive and KB-3-1 cytotox inactive.
`Cc1nc(NCCc2cnc[nH]2)c2oc3ccccc3c2n1` gave KB-V1 cytotox inconclusive, hERG WT inh 3, MCF10A rereplic 12%, SW480 rereplic -6%, KCNH2 3.1 inh 3 and KB-3-1 cytotox inactive.
`CCOC(=O)C1CCCN(C(=O)c2cccc(S(=O)(=O)N(C)c3ccc(OC)cc3)c2)C1` (configuration not stated) gave KB-V1 cytotox inconclusive, hERG WT inh 19, MCF10A rereplic 8%, SW480 rereplic -5%, KCNH2 3.1 inh 0 and KB-3-1 cytotox inactive.
For COc1ccc(CN(CCc2ccccc2)Cc2ccccc2)cc1OC the results were KB-V1 cytotox inactive, hERG WT inh -23, MCF10A rereplic inconclusive, SW480 rereplic -19%, KCNH2 3.1 inh -82* and KB-3-1 cytotox inactive.
`CC(=O)C(N=Nc1ccccc1)(Sc1nnc(-c2ccccc2)n1-c1ccccc1)C(C)=O` gave KB-V1 cytotox 12µM*, hERG WT inh -9, MCF10A rereplic 8%, SW480 rereplic inconclusive, KCNH2 3.1 inh -4 and KB-3-1 cytotox inconclusive.
`COc1cccc(/C=C(/C(=O)OCC(=O)NC2CCCC(C)C2C)c2ccccc2)c1` (configuration not stated) gave KB-V1 cytotox inactive, hERG WT inh -2, MCF10A rereplic 18µM*, SW480 rereplic -16%, KCNH2 3.1 inh 0 and KB-3-1 cytotox inactive.
For O=C(NCCN1CCOCC1)c1ccc2c(c1)N(Cc1c(F)cccc1Cl)C(=O)c1ccccc1S2 the results were KB-V1 cytotox inactive, hERG WT inh -1, MCF10A rereplic inconclusive, SW480 rereplic 5.8µM*, KCNH2 3.1 inh -3 and KB-3-1 cytotox inactive.
`O=C1c2ccccc2S(=O)(=O)c2cc(N3CCC4(CC3)OCCO4)ccc21` gave KB-V1 cytotox 7.3µM*, hERG WT inh -3, MCF10A rereplic inconclusive, SW480 rereplic 1%, KCNH2 3.1 inh -7 and KB-3-1 cytotox inactive.
